Here are results for six compounds from PubChem BioAssay (NCATS).

A short description of assay [1]: Cell Viability - SK-N-SH (AID 435; calls by dose curve; note: potency is the fitted concentration of half-maximal effect). The following applies: SK-N-SH neuroblastoma cell viability qHTS. The method, boiled down: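 Luminescent ATP signal served as the viability read-out after 40 hours of compound treatment of human neuroblastoma SK-N-SH cells. Concentration-response data, scaled between DMSO and 100 uM tamoxifen, gave AC50 values by standard Hill modeling.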

A short description of assay [2]: Cell Viability - N2a (AID 540).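 Note: plate controls were DMSO alone for no effect and tamoxifen control for full effect; nearly all actives have a fitted effect of over 45% in size.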 The following applies: N2a mouse neuroblastoma cell viability; activity change, negative = cytotoxicity: at 92.2 µM (top of the series). The method, boiled down:
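N2a mouse neuroblastoma, 1500 cells/well, 5 hr settle; compound 40 hr, 37 °C; CellTiter-Glo 20 min RT; luminescence; Hill-fit AC50.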

Assay [3] can be described thus: Cell Viability - H-4-II-E (AID 543). Note: % is set by controls: 0 for no effect and ±100 for the full control effect; nearly all actives have a fitted effect of over 35% in size. The following applies: H-4-II-E rat hepatoma viability; series mostly up to 92.2 µM. The method, boiled down:
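qHTS, rat hepatoma H-4-II-E, 1500 cells/well; 40 hr compound exposure, 37 °C; CellTiter-Glo ATP luminescence after 20 min RT; AC50 by standard Hill fit.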

Assay [4] is described as follows: Cell Viability - Renal Proximal Tubule (AID 545).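 Note: 0% = DMSO only and -100% = 100 µM tamoxifen; nearly all actives have a fitted effect of over 40% in size.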 Particulars: renal proximal tubule cells viability, primary cells of rat origin; activity change, negative = cytotoxicity: at 91.7 µM (top of the series). The method, boiled down:
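Luminescent ATP signal (CellTiter-Glo) served as the viability read-out after 40 hr compound exposure of freshly isolated rat proximal tubule cells at 37 °C. Concentration-dependent ATP loss was fitted with the Hill equation to give AC50.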

Assay [5] can be described thus: Cell Viability - LYMP2-001 (AID 921).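 Note: cells exposed to compound for 24 h at 37 °C; 0% = DMSO only and full inhibition = tetraoctylammonium bromide control wells; nearly all actives have a fitted effect of over 70% in size.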 The following applies: LYMP2-001 lymphoblastoid cell viability; series mostly up to 92.2 µM. The method, boiled down: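 Steps: seed 2500 lymphoblastoid cells/well; 5 hr, 37 C; add compound; 24 hr, 37 C; CellTiter-Glo reagent, 30 min room temperature; read luminescence. Concentration-response modeled by Hill equation for AC50.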

The nature of assay [6]: MultiTox-Fluor Cytotoxicity Assay - LYMP1-001 - Live Cells (AID 947).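 Note: 0% = DMSO only and full inhibition = tetraoctylammonium bromide control.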 Particulars: LYMP1-001 lymphoblastoid cells, live-cell protease fluorescence viability; series mostly up to 92.2 µM.
Assay [7] in a line: MultiTox-Fluor Cytotoxicity Assay - LYMP1-002 - Dead Cells (AID 960).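 Note: 0% = DMSO and 100% = tetraoctylammonium bromide; nearly all actives have a fitted effect of over 60% in size.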 The following applies: LYMP1-002 lymphoblastoid cells, dead-cell protease fluorescence; series mostly up to 46.1 µM. The method, boiled down: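 Readout: fluorescence at 485/520 from cell-impermeant bis-AAF-R110 cleaved by proteases leaking from damaged cells. LYMP1-002 lymphoblastoid line, 16 hr compound treatment at 37 C, concentration-response in qHTS format; Hill-equation AC50 values.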

A short description of assay [8]: Cell Viability - LYMP1-003 - Assay at 40 hr (AID 964). Note: % is set by controls: 0 for no effect and ±100 for the full control effect; nearly all actives have a fitted effect of over 60% in size. The following applies: LYMP1-003 lymphoblastoid viability; series mostly up to 92.2 µM. The method, boiled down: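 LYMP1-003 lymphoblastoid cells, 2500/well; 5 hr preincubation, 40 hr compound exposure, 37 C; CellTiter-Glo 30 min RT; luminescence; Hill-fit AC50. Positive control tetraoctylammonium bromide.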

Assay [9] is described as follows: Cell Viability - LYMP2-004 (AID 966).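 Note: cells exposed to compound for 24 h; plate controls were DMSO only for no effect and tetraoctylammonium bromide control for full effect; nearly all actives have a fitted effect of over 65% in size.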 Particulars: LYMP2-004 lymphoblastoid cell viability, qHTS; series mostly up to 92.2 µM. The method, boiled down: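 Luminescent ATP read-out (CellTiter-Glo, 30 min RT) after 24 hr compound exposure at 37 C; 2500 lymphoblastoid cells/well, complete medium. Decrease in ATP = cytotoxicity; AC50 from standard Hill model.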
The nature of assay [10]: Cell Viability - LYMP2-009 (AID 968).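 Note: cells exposed to compound for 24 h at 37 °C; 0% = DMSO alone and the full-kill end = tetraoctylammonium bromide at 92 µM; nearly all actives have a fitted effect of over 55% in size.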 The following applies: LYMP2-009 lymphoblastoid cell viability; series mostly up to 92.2 µM.
Assay [11] in a line: Cell Viability - LYMP2-015 (AID 971).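 Note: cells exposed to compound for 24 h; 0% = DMSO only and full effect = 92 µM tetraoctylammonium bromide; nearly all actives have a fitted effect of over 55% in size.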 Particulars: LYMP2-015 lymphoblastoid cell viability; series mostly up to 92.2 µM. The method, boiled down: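 qHTS cytotoxicity: 2500 cells/well, 5 hr 37 C, compound 24 hr 37 C, CellTiter-Glo 30 min RT, luminescence. Loss of ATP = toxicity; AC50 via standard Hill fit.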
Assay [12] is described as follows: Cell Viability - LYMP2-017 (AID 972).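 Note: cells exposed to compound for 24 hours at 37 °C; % is set by controls: 0 for no effect and ±100 for the full control effect; nearly all actives have a fitted effect of over 55% in size.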 Particulars: LYMP2-017 lymphoblastoid cell viability; series mostly up to 92.2 µM. The method, boiled down:
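Luminescent ATP read-out (CellTiter-Glo, 30 min RT) reports viable cell number. Cells: human lymphoblastoid line, 2500 per well, 5 hr preincubation, 24 hr compound exposure at 37 C. AC50 is derived from qHTS concentration-response data using the standard Hill model.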

Assay [13] can be described thus: Cell Viability - LYMP2-019 (AID 973).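 Note: cells exposed to compound for 24 h at 37 °C; 0% = DMSO alone and full effect = 92 µM tetraoctylammonium bromide; nearly all actives have a fitted effect of over 55% in size.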 Particulars: LYMP2-019 lymphoblastoid cell line viability; series mostly up to 92.2 µM. The method, boiled down: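 qHTS, 1536-well; 2500 cells/well; 5 hr pre-incubation, 24 hr compound exposure, 37 C; CellTiter-Glo added, 30 min RT; luminescence read; AC50 via standard Hill equation.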
Assay [14] in a line: Cell Viability - LYMP2-010 (AID 981). Particulars: LYMP2-010 lymphoblastoid cell viability, qHTS; series mostly up to 92.2 µM. The method, boiled down: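 qHTS cytotoxicity, 1536-well: 2500 cells/well, 5 hr settle, 24 hr compound at 37 C, CellTiter-Glo 30 min RT, luminescence read. Decrease in ATP = toxicity; AC50 via standard Hill equation. Positive control tetraoctylammonium bromide.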

Assay [15] can be described thus: qHTS assay for small molecule agonists of retinoid X receptor alpha signaling (AID 588544; calls by dose curve). Particulars: HEK293T RXRa-UAS-bla, beta-lactamase reporter, 18 h; 530 nm emission.
Assay [16] deals with Retinoic acid receptor RXR-alpha (Homo sapiens) (UniProt P19793). The description is as above. The following applies: HEK293T RXRa-UAS-bla, beta-lactamase reporter, 18 h; series mostly up to 76.7 µM.
Sequence of Retinoic acid receptor RXR-alpha (Homo sapiens) (P19793 whole entry, looked up): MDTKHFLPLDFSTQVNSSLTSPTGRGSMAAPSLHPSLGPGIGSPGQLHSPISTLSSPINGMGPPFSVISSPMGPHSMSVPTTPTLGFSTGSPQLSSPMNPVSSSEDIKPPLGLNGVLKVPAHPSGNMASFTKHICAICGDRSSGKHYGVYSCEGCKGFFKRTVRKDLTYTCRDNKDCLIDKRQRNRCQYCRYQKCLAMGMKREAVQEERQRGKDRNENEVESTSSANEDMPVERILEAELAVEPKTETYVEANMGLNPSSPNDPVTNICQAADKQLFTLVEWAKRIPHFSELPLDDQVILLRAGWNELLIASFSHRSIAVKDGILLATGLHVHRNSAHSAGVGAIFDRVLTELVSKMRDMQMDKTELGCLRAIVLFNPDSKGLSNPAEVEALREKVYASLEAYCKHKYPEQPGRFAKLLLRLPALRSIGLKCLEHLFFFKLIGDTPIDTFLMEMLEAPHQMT
Assay [17] concerns the target Thyroid hormone receptor beta (Homo sapiens) (UniProt P10828). As to the kind of experiment: qHTS assay for small molecule antagonists of thyroid hormone receptor beta signaling (AID 588547; active = well fitted inhibition curve with a large enough effect in the signal ratio, with a control signal flat, not every such curve was filed as active; the % refers to the signal ratio;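 note: cells stimulated with 0.4 nM T3 agonist during compound exposure; % is set by controls: 0 for no effect and ±100 for the full control effect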). Particulars: TR-UAS-bla HEK293, beta-lactamase ratio, antagonist mode, 18 h. The method, boiled down: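 TR-UAS-bla GripTite HEK293 cells in 2% charcoal/dextran FBS medium were preincubated 4 h at 37 C, given compound (0.59 nM to 92 uM) plus 0.4 nM T3 (final) for 18 h, then CCF4 for 2 h at RT; Hill fit gave IC50.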

The nature of assay [18]: qHTS assay for small molecule disruptors of the mitochondrial membrane potential - 5 hr assay (AID 651755; calls by dose curve; note: nearly all actives have a fitted effect of over 40% in size; note: potency is the fitted concentration of half-maximal effect). The following applies: JC-1-type ratio dye; series mostly up to 92.2 µM. The method, boiled down:
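Seed HepG2 overnight, add compound, incubate 5 hr at 37C and 5% CO2, stain 30 min with Mito-MPS, then measure monomer (490/535 nm) and aggregate (540/590 nm) fluorescence.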

Assay [19] is described as follows: qHTS assay for small molecule agonists of the antioxidant response element (ARE) signaling pathway measured by Nrf2-dependant transcriptional activity (AID 720636; active = well fitted curve in the direction sought with a large enough effect in the repeat runs; an effect the other way counts as inactive or inconclusive; note: % of control where 0% means no effect). The following applies: ARE-luc HepG2, Nrf2 luciferase reporter, 16 h; series mostly up to 92.4 µM. The method, boiled down: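 Nrf2-dependent transcription is measured in ARE-luc HepG2 cells: compound is applied for 16 hr at 37 C after a 6 hr attachment period, and luciferase activity is quantified by luminescence using ONE-Glo.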

The target in assay [20] is Nuclear receptor subfamily 1 group I member 2 (Rattus norvegicus) (UniProt Q9R1A7). As to the kind of experiment: qHTS assay for small molecule activators of the rat pregnane X receptor (rPXR) signaling pathway (AID 651751; call rule not given here; note: 0% is about no effect). Particulars: rPXR reporter cells, luciferase (One-Glo), 24 h.
Sequence of Nuclear receptor subfamily 1 group I member 2 (Rattus norvegicus) (Q9R1A7 whole entry, looked up): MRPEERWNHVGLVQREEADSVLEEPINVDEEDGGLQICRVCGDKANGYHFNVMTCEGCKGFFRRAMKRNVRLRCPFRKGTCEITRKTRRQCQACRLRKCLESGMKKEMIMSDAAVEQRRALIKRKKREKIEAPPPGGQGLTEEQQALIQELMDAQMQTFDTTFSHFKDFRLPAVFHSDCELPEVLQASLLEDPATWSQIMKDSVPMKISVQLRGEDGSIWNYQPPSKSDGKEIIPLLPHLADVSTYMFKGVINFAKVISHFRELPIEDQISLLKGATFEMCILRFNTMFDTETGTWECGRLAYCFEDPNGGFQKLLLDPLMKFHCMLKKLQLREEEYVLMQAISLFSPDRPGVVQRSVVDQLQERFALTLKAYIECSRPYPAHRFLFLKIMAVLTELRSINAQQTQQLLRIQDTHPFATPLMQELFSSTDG

SMILES strings stand for the structures. “And” between values parts separate entries of the source, which are not always exact repeats. Identical values can stand only once. Records with an inconclusive call do not appear. The source made the active and inactive calls. Unless noted, calls come from the whole dose curve; as a rule, active = well fitted curve in the direction sought with a large enough effect; inconclusive = small, poorly fitted or top-dose-only effect, or another doubt; inactive = no such curve, though single readings can be large; an effect the other way counts as inactive or inconclusive.

Sequence of Thyroid hormone receptor beta (Homo sapiens) (P10828 whole entry, looked up): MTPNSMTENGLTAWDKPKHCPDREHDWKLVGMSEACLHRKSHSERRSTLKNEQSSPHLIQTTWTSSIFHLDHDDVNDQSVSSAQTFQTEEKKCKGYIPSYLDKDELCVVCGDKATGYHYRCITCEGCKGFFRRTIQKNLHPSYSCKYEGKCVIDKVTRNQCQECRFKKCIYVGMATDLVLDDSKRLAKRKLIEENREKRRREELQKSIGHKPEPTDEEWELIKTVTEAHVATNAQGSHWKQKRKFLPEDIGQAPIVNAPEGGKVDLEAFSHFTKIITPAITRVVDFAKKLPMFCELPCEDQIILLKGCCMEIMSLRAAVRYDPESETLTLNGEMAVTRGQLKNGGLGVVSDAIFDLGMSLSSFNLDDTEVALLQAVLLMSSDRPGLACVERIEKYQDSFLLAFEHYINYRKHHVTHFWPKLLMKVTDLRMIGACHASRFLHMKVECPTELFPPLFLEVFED

With `COc1ccc(C)cc1N`, the Potency in [1] is > 92 µM (inactive). For the same compound, the activity change, negative = cytotoxicity in assay [2] is -14.1% (inactive). The Potency entry in assay [3], in assay [4], in assay [5], in [6], in assay [7] and in assay [8] was “inactive” in each case. Besides, the Potency entry in assay [9], in assay [10], in assay [11], in assay [12], in assay [13] and in assay [14] was “inactive” in each case. For the same compound, the Potency entry in assay [16], in assay [18] and in assay [19] was “inactive” in each case. Further, the results for the max response in [15] and in assay [20] were -1.98% and 8.96% (inactive), respectively. In addition, in assay [17], the activity change % (negative = inhibition) was -19.2% (inactive).
Take `CC(=O)c1ccc(Cl)c(Cl)c1Cl`: the Potency in assay [1] is > 92 µM (inactive). Also, the activity change, negative = cytotoxicity in assay [2] is -12.1% (inactive). Also, the Potency entry in [3], in [4], in assay [5], in assay [6], in assay [7] and in [8] was “inactive” throughout. Moreover, the Potency entry in assay [9], in assay [10], in [11], in [12], in assay [13] and in [14] was “inactive” throughout. Moreover, the Potency entry in assay [16], in assay [18] and in [19] was “inactive” each time. In addition, the max response in assay [15] is -2.84%; in assay [20] it was -2.86% (inactive). In assay [17], the activity change % (negative = inhibition) is -12.3% (inactive).
Take `CCC(Cl)CC(Cl)C(Cl)C(Cl)C(Cl)C(C)Cl` (stereo unspecified): the Potency in assay [1] was > 92 µM (inactive). The activity change, negative = cytotoxicity in [2] was -24.5% (inactive). Also, the Potency entry in assay [3], in [4], in assay [5], in [6], in assay [8] and in [9] was “inactive” in each case. For the same compound, the Potency result in [10], in assay [11], in assay [12], in assay [13], in assay [14] and in assay [16] was “inactive” throughout. The Potency entry in [18] and in assay [19] was “inactive” each time. Moreover, the max response in assay [15] was -26.2%. The activity change % (negative = inhibition) in assay [17] was -1.45% (inactive).
For the compound `CCCCC(CC)COC(=O)COc1ccc(Cl)cc1Cl` (stereo unspecified), in [1], the Potency was > 92 µM (inactive). Further, the activity change, negative = cytotoxicity in assay [2] is 1.51% (inactive). Also, the Potency result in [3], in assay [4], in [5], in assay [6], in [7] and in assay [8] was “inactive” in each case. Further, the Potency entry in assay [9], in assay [10], in assay [11], in assay [12], in assay [13] and in [14] was “inactive” throughout. Also, the Potency entry in assay [16], in assay [18] and in [19] was “inactive” in each case. Further, the max response was 5.67% and -6.26% in assay [15]; -0.582% (inactive) and 1.82% (inactive) in assay [20]. Further, the activity change % (negative = inhibition) in [17] was -2.67% (inactive) and 4.45% (inactive).
Consider `C=Cc1cccc(C)c1`, for which the Potency in assay [1] was > 92 µM (inactive). Besides, the activity change, negative = cytotoxicity in assay [2] is -2.59% (inactive). The Potency entry in assay [3], in assay [4], in assay [5], in assay [6], in assay [7] and in assay [8] was “inactive” in each case. In addition, the Potency result in assay [9], in [10], in assay [11], in assay [12], in assay [13] and in assay [14] was “inactive” in each case. In addition, the Potency entry in [16], in [18] and in assay [19] was “inactive” throughout. In addition, the figures for the max response in [15] and in [20] were -15.6% and 3.54% (inactive), respectively. In assay [17], the activity change % (negative = inhibition) is -8.39% (inactive).
`Oc1c(Cl)cc(Cl)c(Cl)c1Cl`: the figures for the Potency in [1] and in assay [18] were > 92 µM (inactive) and 37.6 µM (active), respectively. Also, the Potency result in [3], in [4], in assay [5], in assay [6], in [8] and in assay [9] was “inactive” in each case. Besides, the Potency entry in [10], in assay [11], in assay [12], in assay [13], in assay [14] and in assay [16] was “inactive” throughout. Also, the Potency entry in assay [19] was “inactive”. For the same compound, the max response is 23.7% and -14.7% in assay [15]; -11.7% (inactive) and -1.19% (inactive) in assay [20]. Besides, in assay [17], the activity change % (negative = inhibition) is -15.9% (inactive) and 13.1% (inactive).
